The source of these data is PubChem BioAssay (NCATS).

The structures appear in SMILES notation. Results filed as inconclusive are left out. Values without a mark were called inactive. Active and inactive are the calls of the source. Calls follow the shape of the dose curve; as a rule, active = well fitted inhibition curve with a large enough effect; inconclusive = small, poorly fitted or top-dose-only effect; inactive = flat fitted curve, though single readings scatter.

What all share (test): Cytotoxic Profiling of Annotated Libraries Using Quantitative High-Throughput Screening (AID 1296008); also: nearly all actives have a fitted effect of over 60% in size
What all share (conditions): Five cell lines viability, CellTiter-Glo ATP luminescence, 48-72 h; max response: hits give low values

Assay [1] concerns CRL-7250. The method, boiled down: (§1)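 Cytotoxicity was measured as CellTiter-Glo ATP luminescence, read after 10 min at room temperature. Compound treatment of the cells lasted 48 or 72 hr at 37 degrees Celsius in a qHTS format.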
Assay [2] deals with HEK293. The method, boiled down: as §1
In assay [3] the test system is HaCat. The method, boiled down:
as §1

The subject of assay [4] is KB-3-1. The method, boiled down: as §1
In assay [5] the test system is NIH3T3. The method, boiled down:
as §1
% is scaled to controls: 0 for no effect and ±100 for the full control effect; potency is read from the fitted curve at half-maximal effect.

Turning to `C[C@@H]1O[C@@H](O[C@@H]2[C@@H](O)[C@H](O[C@@H]3[C@@H](O)[C@@H](O)[C@H](O[C@H]4[C@H](OC(=O)[C@]56CCC(C)(C)C[C@H]5C5=CCC7[C@@]8(C)C[C@H](O)[C@H](O[C@@H]9O[C@H](C(=O)O)[C@@H](O)[C@H](O)[C@H]9O)[C@@](C)(CO)C8[C@H](O)C[C@@]7(C)[C@]5(C)C[C@H]6O)O[C@@H](CO)[C@@H]4O)O[C@H]3C)OC[C@H]2O)[C@H](O)[C@H](O)[C@H]1O` (stereo not given in full), the max response in assay [1] was 0.0733%; in assay [2], 1.63%. Further, the call in assay [3], in assay [4] and in assay [5] was inactive.
Turning to `CC(NC(=O)CC(=O)O)C(=O)Nc1ccccc1C(N)=O` (stereo not given), the max response in assay [1] was -2.72%; in assay [2], 2.48%; in assay [3], -2.92%; in assay [4] it was 3.19%. Moreover, in assay [5], the outcome was inactive.
In the case of `CC1=CCC(O)C2(C)CCC3C(C)C(=O)OC3C12` (stereo not given), the max response in assay [1] was -3.96%; in assay [2], -18.2%; in assay [4], -6.48%; in assay [5] it was -0.383%. Besides, in assay [3], the molecule was called inactive.
As to `C=C1C(=O)O[C@@H]2C[C@]3(C)[C@@H](CCC(C)=O)[C@@H]3C[C@H]12`, the max response in assay [1] was 4.44%; in assay [2], -12.9%; in assay [4], 2.7%. Besides, the molecule was classed as inactive in assay [3] and in assay [5].
`COC(=O)C1=CO[C@@H](O[C@@H]2O[C@H](CO)[C@@H](O)[C@H](O)[C@H]2O)[C@@H]2[C@@H](C)[C@@H](O)C(O)[C@H]12` (stereo not given in full): the max response in assay [1] is -0.07%; in assay [2], -12.7%. Moreover, the result in assay [3], in assay [4] and in assay [5] was inactive.
For `C=CC(C)(O)CC/C=C(\C)C1CC=C(C)C(=O)O1` (stereo not given), the outcome in assay [1], in assay [3] and in assay [5] was inactive. In addition, the max response in assay [2] was -4.28%; in assay [4], 2.69%.
Take `CCc1nnc(NS(=O)(=O)c2ccc(NC(=S)NC(=O)/C=C/c3ccc(F)cc3)cc2)s1`: the result in assay [1], in assay [3], in assay [4] and in assay [5] was inactive. For the same molecule, the max response in assay [2] is -0.631%.
Take `C=CCC/C=C/C#CCCCCCCCC[C@H]1C(=O)O[C@H](C)[C@@H]1O`: the max response in assay [1] was 0.985%; in assay [2] it was -11.8%; in assay [4] it was -1.24%; in assay [5], 0.0642%. Moreover, in assay [3], the molecule was called inactive.
The matching figures for `CC1=C2C[C@H]3OC(=O)[C@H](O)[C@@]4(O)[C@@H](C)[C@@H](O)[C@H](O)C([C@@]2(C)[C@H](O)[C@@H](O)C1)[C@@]34C` (stereo not given in full): -2.09%, -1.6%, 9.81%, 2.2% and “inactive”.
Turning to `CC1(C)CC[C@]2(C(=O)O)CC[C@]3(C)C(=CCC4[C@@]5(C)C(=O)C[C@H](O)[C@@](C)(CO)C5CC[C@]43C)[C@@H]2C1` (stereo not given in full), the max response is -2.6% in assay [1], 3.17% in assay [2], -1.1% in assay [3] and 8.25% in assay [4]. Further, in assay [5], the call was inactive.
For the molecule `CC(=O)/C=C/[C@H]1[C@](C)(O)[C@@H](O)[C@H](O)C2C(C)(C)CCC[C@@]21C` (stereo not given in full), the results for the max response in assay [1], in assay [2] and in assay [4] were -11.3%, -5.03% and -3.39%, respectively. Further, the molecule was classed as inactive in assay [3] and in assay [5].
Regarding `C[C@@H]1O[C@@H](O[C@H]2[C@H](O)[C@@H](O[C@@H]3O[C@H](CO)[C@H](O)[C@H](O)[C@H]3O)[C@H](O[C@H]3CC[C@@]4(C)C(CC[C@]5(C)C4CC=C4[C@@H]6CC(C)(C)CC[C@]6(C(=O)O[C@@H]6O[C@H](CO)[C@@H](O)[C@H](O)[C@H]6O)CC[C@]45C)C3(C)C)O[C@@H]2C(=O)O)[C@H](O)[C@H](O)[C@H]1O` (stereo not given in full), the max response was -0.719% in assay [1], 0.183% in assay [2], 9.11% in assay [4] and -6.48% in assay [5]. Also, the outcome in assay [3] was inactive.
Taken in the same sequence, the figures for `COc1ccc(NC(=O)c2ccc(-c3ccc(C(N)=O)cc3C)cc2)cc1N1CCN(C)CC1` were -5.67%, -78.4%, 1.64%, 4.28% and “inactive”.
Consider `C/C=C(\C)C(=O)O[C@H]1C=CC(=O)O[C@H]1/C=C/[C@H](O)[C@@H](C)O`, for which the values for the max response in assay [1], in assay [2] and in assay [5] were 4.14%, -103% and -1.43%, respectively. Besides, the call in assay [3] and in assay [4] was inactive.
For the molecule `CC(=O)O[C@@H]1CC2C(C)(C)C(=O)C=C[C@]2(C)C2CC[C@]3(C)C(=CC(=O)[C@@H]3c3ccoc3)[C@@]21C` (stereo not given in full), the max response was 0.62% in assay [1], -22.3% in assay [2] and 0.533% in assay [5]. For the same molecule, the molecule was called inactive in assay [3] and in assay [4].
Turning to `CC1(C)C[C@H]2C=C(C=O)[C@]3(C(=O)O)C[C@]3(C)[C@H]2C1`, the max response in assay [1] is -0.156%; in assay [2], -14%; in assay [4] it was 6.21%; in assay [5], 0.712%. In assay [3], the result was inactive.
`c1cc(-c2cc(C3CCNCC3)[nH]n2)ccn1`: the max response in assay [1] was -3.47%; in assay [2] it was -20.2%; in assay [4], 2.66%. Moreover, the outcome in assay [3] and in assay [5] was inactive.
Regarding `CCc1cc(CC[C@]2(C3CCCC3)CC(O)=C(Cc3nc4nc(C)cc(C)n4n3)C(=O)O2)cc(CC)n1`, the call in assay [1] and in assay [3] was inactive. Further, the max response in assay [2] was 0.838%; in assay [4] it was -0.912%; in assay [5], -7.94%.
For the molecule `C=C(C)[C@H]1CC[C@]2(C(=O)O)CC[C@]3(C)C(CCC4[C@@]5(C)CCC(=O)C(C)(C)C5CC[C@]43C)C12` (stereo not given in full), the max response in assay [1] was -18.5%; in assay [4] it was -14.2%; in assay [5], -1.29%. Further, the Potency in assay [2] is 7.09 µM (active). In addition, the molecule was called inactive in assay [3].
